Measurements taken from PubChem BioAssay AID720704 (The Scripps Research Institute Molecular Screening Center, 2013).
Screen size: about 370,000 compounds; about 660 (0.18%) were called active. Cut-off read from the data, not from the text of the source: active = inhibition above about 11%; inactive = the rest. The sample as a whole holds a higher share of actives than the screen did.

These compounds were tested against 1-phosphatidylinositol 4,5-bisphosphate phosphodiesterase beta-3 (Homo sapiens) (UniProt Q01970) (assay: human PLC-beta3 inhibitors, primary screen, biochemical, fluorescence (AID 720704;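 note: 0% = median of compound wells on plate and 100% = full blocker control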)). Conditions: Purified PLC-beta3, fluorogenic substrate, at 12.2 µM, active compounds read high.
Sequence of 1-phosphatidylinositol 4,5-bisphosphate phosphodiesterase beta-3 (Homo sapiens) (Q01970 whole entry, looked up): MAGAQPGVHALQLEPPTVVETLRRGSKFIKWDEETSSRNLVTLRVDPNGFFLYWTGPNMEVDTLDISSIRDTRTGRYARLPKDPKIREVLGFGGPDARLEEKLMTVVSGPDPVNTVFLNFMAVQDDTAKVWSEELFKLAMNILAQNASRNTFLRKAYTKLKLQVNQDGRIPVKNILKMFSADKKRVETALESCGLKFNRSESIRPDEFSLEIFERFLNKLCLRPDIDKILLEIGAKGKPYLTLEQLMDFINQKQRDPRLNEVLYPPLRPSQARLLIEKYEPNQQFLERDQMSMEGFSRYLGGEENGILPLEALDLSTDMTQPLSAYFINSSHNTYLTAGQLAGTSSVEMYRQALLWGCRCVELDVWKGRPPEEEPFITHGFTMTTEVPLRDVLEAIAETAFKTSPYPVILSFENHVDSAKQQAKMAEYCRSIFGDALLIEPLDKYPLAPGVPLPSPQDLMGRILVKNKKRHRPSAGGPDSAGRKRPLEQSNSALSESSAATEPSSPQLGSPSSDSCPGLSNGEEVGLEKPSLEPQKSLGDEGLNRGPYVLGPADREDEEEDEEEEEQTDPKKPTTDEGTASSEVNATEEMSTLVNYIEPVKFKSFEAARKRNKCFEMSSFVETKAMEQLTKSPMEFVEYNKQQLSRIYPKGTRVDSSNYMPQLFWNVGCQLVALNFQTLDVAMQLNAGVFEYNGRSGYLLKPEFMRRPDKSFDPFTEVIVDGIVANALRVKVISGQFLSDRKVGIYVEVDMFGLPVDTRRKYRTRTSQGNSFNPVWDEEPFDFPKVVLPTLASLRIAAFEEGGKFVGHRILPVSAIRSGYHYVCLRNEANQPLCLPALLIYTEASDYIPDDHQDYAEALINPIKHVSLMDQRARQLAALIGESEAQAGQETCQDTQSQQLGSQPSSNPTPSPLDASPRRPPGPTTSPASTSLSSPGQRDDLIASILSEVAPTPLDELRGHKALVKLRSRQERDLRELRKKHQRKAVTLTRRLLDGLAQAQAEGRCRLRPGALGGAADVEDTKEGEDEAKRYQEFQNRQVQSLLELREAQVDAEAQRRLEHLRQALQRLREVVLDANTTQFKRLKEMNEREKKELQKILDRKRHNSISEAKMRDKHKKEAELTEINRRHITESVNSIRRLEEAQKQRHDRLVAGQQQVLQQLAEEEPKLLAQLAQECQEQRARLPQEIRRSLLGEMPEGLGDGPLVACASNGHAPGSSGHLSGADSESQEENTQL

inhibition, inactive:
O=C(NCCSc1ncc(-c2ccccc2)[nH]1)c1ccco1 -6.81%
CCOC(=O)c1cnc(SCc2nc(N)nc(Nc3ccc(OC)cc3)n2)nc1N 0.61%
COc1ccccc1CCNC(=O)C1CCN(c2nc(C)cc(C)n2)CC1 1.47%
O=C(O)CCCCOn1ccnc1 1.89%
Cc1ccc(C)c(NC(=O)c2ccc(OC(=O)c3ccco3)cc2)c1 -2.18%
CCOc1ccc(C(=O)NCCCN2CCCC2=O)cc1 2.32%
CC(C)=CCN1CCN(Cc2cc3ccccc3[nH]2)CC1CCO (stereo not drawn) -5.94%
CCOC(=O)C1C(c2ccc(OC)c(OC)c2)c2c([nH][nH]c2=O)CC1(C)O (stereo not drawn) -7.78%
Cc1cccc(C(=O)Nc2ccccc2C(=O)NCc2cccnc2)c1 2.86%
CCOC(=O)c1cccc(NC(=O)CCc2nnc3ccc(N4CCOCC4)nn23)c1 -10.3%
CCc1cc(C(=O)c2ccc(OC)cc2)c(NC(=O)CN2CCN(C)CC2)s1 -17.3%
OCC1OC(n2cnc3c(N4CCCC4)ncnc32)C(O)C1O (stereo not drawn) -4.64%
CCCC1CCC(=NNC(=S)NCCc2ccccc2)CC1 (stereo not drawn) -1.2%
CCC1CCCCN1C(=O)CSc1nc2c(c(=O)n1C)SC(C)C2 (stereo not drawn) -1.75%
O=[N+]([O-])c1cc([N+](=O)[O-])c2cccnc2c1O -4.85%
NC(=O)c1nnsc1-c1ccc(-c2snnc2C(N)=O)cc1 -6.22%
CC1(C)CN(CCc2ccccc2)C(=O)[C@H]1CC(=O)Nc1ccc(Br)cc1 1.65%
COCCNc1ccc(-c2n[nH]c(=O)c3ccccc23)cc1[N+](=O)[O-] -3.71%

inhibition, active:
CCC1CCCCN1C(=O)CSc1nc(C)cc(C)n1 (stereo not drawn) 19.7%
Cc1nc(Nc2ccccc2C)c2cnn(C)c2n1 13.1%
CCn1c(/C=C/Nc2ccccc2)[n+](CC)c2ccc(C(=O)OCC(F)(F)F)cc21 13.1%
Cc1cccc(C(=O)NCCCN2CCCC2=O)c1 11.5%
Cc1nc2ccccc2nc1CC(O)(c1ccccc1)c1ccccc1 11.5%
